Assay outcomes: PubChem BioAssay, National Center for Advancing Translational Sciences (NCATS)
An excerpt weighted towards active compounds, which were near 10% of everything screened.
Six1-Eya2 inh = inhibitors of human Six1/Eya2 interaction. hit rate 0.56% among 360,000. activity change, % (concentration not given with the values). AlphaScreen GST-Six1/His-Eya2 binding, biochemical; hits give low values. Q15475+O00167; in the data active = activity change below about -65%; inconclusive = mostly about -30% to -63%; note: % is set by controls: 0 for no effect and ±100 for the full control effect
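Homogeneous AlphaScreen proximity assay pairing GST-Six1 with His-tagged Eya2 (added as 5X mix: 250 nM and 500 nM) in 50 mM Tris pH 8.0, 300 mM NaCl, 1 mM TCEP. Glutathione donor and nickel acceptor beads; 1 h, 37 °C, dark.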
CtBP-E1A inh = inhibitors of CtBP/E1A interaction | AlphaScreen GST-E1A/His-CtBP binding, 1536-well; hits give low values | activity change, % (no concentration beside the values) | hit rate 0.49% among 340,000 | AID 651724; in the data active = activity change below about -65%; inconclusive = mostly about -30% to -63%; note: % is set by controls: 0 for no effect and ±100 for the full control effect
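GST-E1A and His-tagged CtBP (125 nM each as 5X stock) were preincubated with pin-transferred compound for 2 h at 37 °C in the dark, then glutathione donor and nickel acceptor beads were added for 1 h before AlphaScreen reading.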
HP1b binding inh = HP1-beta chromodomain-methylated histone interaction inhibition | AlphaScreen HP1-beta / biotin-H3K9me3 peptide binding | Potency, µM (doses to about 114 µM), for the others: at the top dose activity change, negative = inhibition, hits mostly inhibitors | hit rate 0.56% among 390,000 | AID 540317; note: potency is the fitted concentration of half-maximal effect; nearly all actives have a fitted effect of over 70% in size
Target sequence (P83916 whole entry, looked up): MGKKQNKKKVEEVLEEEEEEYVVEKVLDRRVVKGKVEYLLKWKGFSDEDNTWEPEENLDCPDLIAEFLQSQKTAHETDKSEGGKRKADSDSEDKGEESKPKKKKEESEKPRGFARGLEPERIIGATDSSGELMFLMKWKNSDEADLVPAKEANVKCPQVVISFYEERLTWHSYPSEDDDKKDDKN
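Compound inhibition of the preformed complex between 50 nM HP1-beta and 50 nM biotinylated H3K9me3 peptide was read by AlphaScreen. Buffer was PBS pH 7.4 with 0.01% Tween-20. Incubations ran 30 min at room temperature, with 10 ug/mL donor/acceptor beads.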
JMJD2A Tudor = JMJD2A Tudor domain (human) inhibition. Potency, µM (top dose mostly 114 µM), without a hit: at the highest dose activity change, negative = inhibition, hits mostly inhibitors. hit rate 4.4% among 390,000. AlphaScreen JMJD2A-Tudor / H3K4me3 peptide binding. AID 504339; note: potency is the fitted concentration of half-maximal effect; % is set by controls: 0 for no effect and ±100 for the full control effect; nearly all actives have a fitted effect of over 50% in size
G9a block = inhibitors of human histone lysine methyltransferase G9a; Q96KQ7; G9a H3K9 monomethylation, AlphaScreen, 2 h; Potency, µM (highest dose often 102 µM), for the others: at the highest dose activity, negative = inhibition, hits mostly inhibitors; hit rate 8.8% among 350,000; AID 504332; note: potency is the fitted concentration of half-maximal effect; % is set by controls: 0 for no effect and ±100 for the full control effect; nearly all actives have a fitted effect of over 75% in size
Target sequence (Q96KQ7 913-1193 limits assumed): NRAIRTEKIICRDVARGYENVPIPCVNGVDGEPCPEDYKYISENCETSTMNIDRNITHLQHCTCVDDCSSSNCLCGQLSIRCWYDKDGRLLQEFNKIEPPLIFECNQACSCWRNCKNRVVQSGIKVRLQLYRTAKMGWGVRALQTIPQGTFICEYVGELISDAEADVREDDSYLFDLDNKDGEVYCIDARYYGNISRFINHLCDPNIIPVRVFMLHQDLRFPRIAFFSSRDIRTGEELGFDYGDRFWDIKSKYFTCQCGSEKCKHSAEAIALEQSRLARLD
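G9a (20 nM) was preincubated 15 min with compound, then reacted 2 h at room temperature with 500 nM biotin-H3K9 peptide and 20 µM SAM. Monomethyl-H3K9 detected by AlphaScreen using anti-H3K9me1 antibody.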
BAZ2B inh = BAZ2B (human) inhibition; Q9UIF8; AlphaScreen BAZ2B-H3K14Ac peptide displacement; Potency, µM (titrated, usually from 114 µM), for the others: at the top dose activity change, negative = inhibition, usual class: inhibitors; hit rate 4.4% among 360,000; note: potency is the fitted concentration of half-maximal effect; % is set by controls: 0 for no effect and ±100 for the full control effect; nearly all actives have a fitted effect of over 60% in size
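BAZ2B 50 nM plus b-H3(5-23)K14Ac 50 nM, PBS pH 7.4/0.01% Tween-20, 30 min RT; compound added (max 110 uM), 30 min RT; streptavidin donor/Ni-chelate acceptor beads 10 ug/mL final, 20 min dark; AlphaScreen read.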
The depositor's hits bear a star; ? = inconclusive; . = no result given; [ ] = remark or other dose. Unless noted, calls come from the whole dose curve; as a rule, active = well fitted inhibition curve with a large enough effect; inconclusive = small, poorly fitted or top-dose-only effect; inactive = no such curve, though single readings can be large or run the other way.

SMILES	Six1-Eya2 inh	CtBP-E1A inh	HP1b binding inh	JMJD2A Tudor	G9a block	BAZ2B inh
O=C(Nc1cc(S(=O)(=O)N2CCOCC2)ccc1N1CCCC1)c1ccc(Cl)cc1	1.1	-11.4	?	?	1.78µM*	-5.2%
CCOc1c(Br)cc(CNc2ccc(N3CCN(C(C)=O)CC3)cc2)cc1OC	-27.4	-27.5	-22.5%	50.1µM*	28.2µM*	39.8µM*
CCOC(=O)C(=O)N(C)c1c(CC)nc2c(OCc3cc(Cl)cc(Cl)c3)cccn12	0.5	-4.1	.	.	.	.
CCOC(=O)C1=C(CBr)NC(=O)NC1C (centres undefined)	0.6	12.0	30.7%	?	28.2µM*	50.1µM*
COc1ccc(-c2cc(C(=O)N3CCN(c4ccccc4)CC3)c3ccccc3n2)cc1OC	-19.6	-17.6	-10.8%	?	?	-36.5%
COc1ccc(N=Cc2c(O)c3ccccc3oc2=O)cc1	3.0	7.1	26.7%	1.3%	?	2.2%
COc1ccc(CNC(=O)c2ccc(S(=O)(=O)N3CCOCC3)cc2)cc1	0.4	4.6	24.6%	0.7%	-23.0%	-2.2%
O=C(C[n+]1cc(Br)cc(Br)c1)c1ccc(Cl)cc1	-6.1	-18.3	35.0%	-28.0%	?	-14.4%
NCc1cc2c3c(c1)CCCN3CCC2	-12.8	?	-0.9%	-11.2%	15.8µM*	50.1µM*
O=C(/C=C/c1ccccc1)c1ccc(O[C@H]2OC(CO)C(O)C(O)C2O)cc1O (some centres undefined)	.	.	.	.	-45.2%[2.33 µM]	.
CCOC(=O)c1cc(-c2ccccc2)n(CCC(=O)Nc2cc(C)cc(C)c2)c1C	.	.	2.1%	-15.4%	?	-6.4%
COCCn1c(SCC(=O)NCC2CCCO2)nc2c(c1=O)SCC2 (centres undefined)	1.7	-4.7	26.8%	89.1µM*	25.0%	-19.3%
CC1(C)Cc2c(ccc3ccccc23)/C(=C/C(=O)N2CCCCC2)N1	0.0	?	-11.8%	-57.7%	?	50.1µM*
O=C(C[n+]1cc(Br)cc(Br)c1)c1ccccc1	-1.9	1.7	1.1%	-13.4%	-21.6%	-2.2%
Cc1ccccc1CNC(=O)C(C)N(c1ccccc1)S(C)(=O)=O (centres undefined)	.	.	36.3%	5.2%	0.4%[59 µM]	0.8%
Nc1ccc(Oc2ccccc2-c2ccccc2)cc1	-18.9	-21.0	?	50.1µM*	.	.
O=C1C(O)=C(O)C(=O)c2ccccc21	5.1	15.6	?	56.2µM*	.	.
COc1ccc(-n2c(Cc3cccn3C)nnc2SCC(=O)Nc2cccc(NC(C)=O)c2)cc1	-20.9	?	0.5%	-27.6%	25.4%[2.33 µM]	?
CCn1c(=O)cc(SCC(=O)NCc2ccc(Cl)cc2)c2ccccc21	.	.	27.5%	-2.9%	-2.9%[59 µM]	6.7%
C=C1c2c(Cl)ccc(O)c2C(O)=C2C(=O)[C@@]3(O)C(O)=C(C(N)=O)C(=O)[C@@H](N(C)C)[C@@H]3[C@@H](O)[C@H]12	.	.	.	.	11.2µM*	.
COc1cccc(CN2CC(C(=O)NCc3cccc(N4CCCC4)c3)CCC2=O)c1 (centres undefined)	-9.7	-2.0	15.7%	-35.3%	79.4µM*	?
CCc1ccc2nc(N(Cc3cccnc3)C(=O)c3ccc(C#N)cc3)sc2c1	.	.	4.8%	-23.7%	-6.6%[59 µM]	?
Brc1ccc(-c2cnnc(N3CCCC3)n2)cc1	-14.6	-12.9	26.2%	-10.7%	70.8µM*	2.5%
c1cc2c(c(CC3CO3)c1CC1CO1)OCCOCCOCCOCCO2 (centres undefined)	2.7	-1.0	.	.	.	.
O=C(NCCCn1ccnc1)c1ccc(Cl)cc1	0.2	-21.2	25.1%	-6.9%	5.7%	-20.1%
SMILES	Six1-Eya2 inh	CtBP-E1A inh	HP1b binding inh	JMJD2A Tudor	G9a block	BAZ2B inh
CCOC(=O)C1=CCN(S(=O)(=O)c2ccccc2Cl)C1c1ccc(Cl)c(Cl)c1 (centres undefined)	0.1	-2.3	.	.	.	.
COC(=O)c1ccc(NC(=O)CC2C(=O)N(c3ccccc3)C(=O)N2Cc2cccs2)cc1 (centres undefined)	.	.	45.8%	-6.1%	-7.4%[59 µM]	0.0%
Cc1cc2c(n1-c1ccc(C(=O)NCC(C)c3ccccc3)cc1)CCCC2 (centres undefined)	.	.	15.1%	-14.2%	-29.1%[59 µM]	-13.9%
N=C1/C(=C\c2coc3ccccc3c2=O)C(=O)N=C2SC(c3ccncc3)=NN12	?	-25.9	?	56.2µM*	?	?
C(=N\Nc1nc(-c2ccccc2)cs1)/c1ccncc1	3.9	-5.8	-4.8%	?	50.1µM*	?
COc1ccccc1Nc1cc(C)nc2c(C)ccc([N+](=O)[O-])c12	?	-14.6	15.8µM*	10µM*	25.1µM*	11.2µM*
COCCNC(=O)C(=O)NCC1OCCN1S(=O)(=O)c1ccc(C)cc1 (centres undefined)	1.4	-3.0	44.9%	-4.4%	33.8%	-9.3%
COc1ccc(-n2nc(C(=O)Nc3ccc(Cl)cn3)c3c4ccccc4n(C)c3c2=O)cc1Cl	.	.	16.2%	-6.0%	-7.6%[59 µM]	.
CC(C)C[C@H]1CN(CCCC[C@@H]2CNC(=O)C(=O)N2CC2CCCCC2)C(=O)C(=O)N1CCC1CCCCC1	-1.3	5.5	.	.	.	.
N/C(=N\OS(=O)(=O)c1ccc2ccccc2c1)c1ccccn1	?	?	42.2%	5.01µM*	5.01µM*	20µM*
CCN(CC(=O)Nc1ccccc1OC)CC(=O)Nc1ccccc1-c1ccccc1	0.2	4.5	?	2.24µM*	50.1µM*	28.2µM*
CCc1ccc(NC(=O)c2sc3ncnc(N(C)C4CCCCC4)c3c2C)cc1	.	.	30.4%	-15.3%	5.5%[59 µM]	-6.9%
O=C(CSC1=NS(=O)(=O)c2ccccc21)Nc1ccccc1	1.3	-0.4	31.3%	-15.3%	7.94µM*	?
